From PubChem BioAssay AID1851 (National Center for Advancing Translational Sciences (NCATS), 2009)
Screen size: about 16,000 compounds; about 5,800 (36%) were called active. Roughly 23% stayed inconclusive and do not appear here. The list shows a part of the results. A number with no mark means an inactive call. The call rests on the fitted dose curve; in most records, active means well fitted curve in the direction sought with a large enough effect; inconclusive means small, poorly fitted or top-dose-only effect, or effect the other way; inactive means no such curve, though single readings can be large or run the other way.

molecular target: Cytochrome P450 2C19 (Homo sapiens) (UniProt P33261); experiment: Cytochrome panel assay with activity outcomes; settings: recombinant CYP, pro-luciferin dealkylation, luminescence, p450-cyp2c19; series mostly up to 57.1 µM
Sequence (P33261 whole entry, looked up): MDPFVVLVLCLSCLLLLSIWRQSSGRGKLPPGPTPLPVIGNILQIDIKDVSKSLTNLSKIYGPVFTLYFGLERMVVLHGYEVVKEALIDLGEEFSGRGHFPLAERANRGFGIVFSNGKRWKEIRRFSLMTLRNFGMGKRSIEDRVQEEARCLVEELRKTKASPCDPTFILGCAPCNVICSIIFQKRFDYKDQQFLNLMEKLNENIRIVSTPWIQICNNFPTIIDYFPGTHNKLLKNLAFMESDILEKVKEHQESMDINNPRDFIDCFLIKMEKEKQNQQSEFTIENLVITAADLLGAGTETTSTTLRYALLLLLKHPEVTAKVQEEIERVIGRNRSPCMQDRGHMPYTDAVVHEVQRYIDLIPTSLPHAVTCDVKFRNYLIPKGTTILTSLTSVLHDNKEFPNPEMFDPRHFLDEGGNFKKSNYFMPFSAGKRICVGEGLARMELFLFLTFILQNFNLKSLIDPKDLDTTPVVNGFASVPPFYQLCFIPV
On the % scale 0 is the no-effect control and ±100 the full control effect.

Structure (SMILES) | AC50 | activity, negative = inhibition
COc1ccccc1-c1nnc(SCc2nc3ccccc3s2)n1C | 2.24 µM (active) | –
CC(C)Oc1ccc(N2CC(C(=O)OCC(=O)NCc3ccccc3)CC2=O)cc1 (configuration not stated) | 15.8 µM (active) | –
CC(C)CN1CCCC2(CCN(C(=O)c3cccc(F)c3)CC2)C1 | inactive | –
Cn1c(N)c(N=Nc2ccc(S(N)(=O)=O)cc2)c(=O)n(C)c1=O | – | 76% [at 11.4 µM]
COC(=O)/C=C\CCc1coc(/C=C\CNC(=O)OC)n1 | – | 31.7% [at 11.4 µM]
N[C@](CC1c2ccccc2Oc2ccccc21)(C(=O)O)[C@@H]1C[C@@H]1C(=O)O | inactive | –
CCCNC(=O)N1CCC(C(=O)c2ccc(F)cc2)CC1 | 17.8 µM (active) | –
CN1CCN(C2=Nc3ccccc3Oc3ccc(Cl)cc32)CC1 | inactive | –
O=C(O)c1cccc(CN2CCCCC2)c1 | – | 9.75% [at 11.4 µM]
O=C(Nc1cccc(Cl)c1)N1CCN2C(=O)c3ccccc3C12c1ccccc1 (configuration not stated) | 2.24 µM (active) | –
C[C@@H](C(=O)NCCF)[C@H]1C[C@]1(C)[C@H](NC(=O)OCc1ccccc1)c1ccccc1 | 1.26 µM (active) | –
COc1cccc(-c2cncnc2NCc2ccc(OC)cc2OC)c1 | 1.26 µM (active) | –
CCC1=NN(C(=O)CCc2ccccc2)C(O)(C(F)(F)F)C1 (configuration not stated) | 0.224 µM (active) | –
CC(C)Cn1c(C(C)C)nc([N+](=O)[O-])c1S(=O)(=O)c1ccc(F)cc1 | 5.01 µM (active) | –
COc1ccc(OC)c(Nc2nc(-c3cccc([N+](=O)[O-])c3)nc3ccccc23)c1 | inactive | –
COc1ccc(C(=O)NC(=S)NC(C)C)cc1Br | 2.24 µM (active) | –
CS(=O)(=O)Nc1cccc(-c2ccc3ncnc(NC4CCNCC4)c3c2)c1 | inactive | –
S=C(S)NCCN1CCNCC1 | – | -11.3% [at 11.4 µM]
CCOC(=O)C1CCCN(C(=O)/C=C/c2cccc([N+](=O)[O-])c2)C1 (configuration not stated) | 14.1 µM (active) | –
N#CCCn1c(=O)c(-c2ccccc2)nc2cnc(Oc3cccc(Cl)c3)nc21 | inactive | –
Cc1cnc(CNc2ncncc2-c2ccc(C(=O)N(C)C)cc2)cn1 | inactive | –
Cc1c(Br)cc(C(=O)NC2CCCCC2)c(C)c1C | 14.1 µM (active) | –
COc1ccccc1/C=C/C(=O)c1ccc(Cl)cc1 | 2.24 µM (active) | –
CCC(C)Nc1c([N+](=O)[O-])cc(C)cc1[N+](=O)[O-] (configuration not stated) | 7.94 µM (active) | –
CCCSc1nc(C)cc(C)c1C(N)=O | inactive | –
O=C1[C@H]2[C@H]3[C@H](O)[C@H](O)C/C(=N/OC[C@@H](O)COCc4ccco4)[C@H]3CC[C@@H]2C(=O)N1Cc1ccc2c(c1)OCO2 | – | 4.07% [at 11.4 µM]
COc1cccc(CSCC(=O)O)c1 | – | -7.72% [at 11.4 µM]
